From PubChem BioAssay
Pf growth 96h: Primary qHTS for delayed death inhibitors of the malarial parasite plastid, 96 hour incubation | Potency, µM (highest dose often 28.7 µM), most hits filed as inhibitors | 6.9% of 320,000 active | P. falciparum luciferase reporter growth, 96 h
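Infected RBCs, 2% Hct / 0.05% parasitemia final; luciferase-reporter P. falciparum; cpd 96 h, 37 C, 5% CO2; luciferase detection reagent; luminescence.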
AMA1-RON2 inh: qHTS for Inhibitors of AMA1-RON; Towards Development of Antimalarial Drug Lead: Primary Screen | Plasmodium falciparum AMA1 (3D7) - RON2 peptide interaction | AlphaScreen AMA1-biotinylated RON2 peptide binding | Potency, µM (top dose mostly 58.2 µM), most hits filed as inhibitors | 0.2% of 360,000 active | AID 720542, 2013; note: nearly all actives have a fitted effect of over 45% in size
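AMA1 (3D7) with his tag at 25 nM final met compounds first, then biotinylated RON2 peptide at 25 nM; detection used donor plus acceptor beads, 10 µg/mL apiece, read by AlphaScreen after 30 min at room temperature.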
Pf growth 48h: Primary qHTS for delayed death inhibitors of the malarial parasite plastid, 48 hour incubation; P. falciparum luciferase growth in erythrocytes, 48 h; Potency, µM (series often up to 28.7 µM), usual class: inhibitors; 5.9% of 310,000 active
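First compound was added to culture medium, then infected red cells at 0.1% parasitemia and 2% hematocrit (final). After incubation at 37 C under 5% CO2, luciferase detection reagent was dispensed and light output recorded.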
SARS PLP yeast: qHTS of Yeast-based Assay for SARS-CoV PLP; S. cerevisiae expressing SARS-CoV PLpro, growth rescue; Potency, µM (series often up to 32.9 µM), most hits filed as activators; 0.19% of 330,000 active; calls by dose curve; note: nearly all actives have a fitted effect of over 55% in size
Each line names hits and unclear results; the compound was inactive in the other large screens. Most compounds without a hit are left out; they make up all but 9.4% or so of the library. Unless noted, calls come from the whole dose curve; as a rule, active = well fitted curve in the direction sought with a large enough effect; inconclusive = small, poorly fitted or top-dose-only effect, or another doubt; inactive = no such curve, though single readings can be large; an effect the other way counts as inactive or inconclusive.

O=C(NCC1CCCO1)C1CCCN(S(=O)(=O)c2cccc3nsnc23)C1 (stereo unspecified)	Pf growth 96h inconclusive
O=C(CSCCO)Nc1nccs1	none (no result: Pf growth 96h)
COc1ccc(C(C)N2CC34C=CC(O3)C(C(=O)OCC(C)C)C4C2=O)cc1 (stereo unspecified)	Pf growth 96h 15µM (no result: AMA1-RON2 inh)
COc1cccc(/C=C/C(=O)OCC(=O)Nc2ccc(S(=O)(=O)N3CCCC3)cc2)c1	none
CCn1cc(/C=C/C(=O)Nc2ccc(C)cc2Br)cn1	none
COc1ccc(OC)c(CNc2ccc3c(c2)CCC3)c1	Pf growth 96h 10.4µM, Pf growth 48h inconclusive, SARS PLP yeast inconclusive
CC(C)(C)C(=O)c1sc2nc(-c3cccs3)cc(C(F)(F)F)c2c1N	none
Cc1ccc(-c2nnn(CC(=O)N(CC3CCCO3)C(C(=O)NC3CCCC3)c3ccc(O)cc3)n2)o1 (stereo unspecified)	none
CCN(CC)c1ccc(Nc2nc(-c3cccnc3)cs2)cc1	Pf growth 96h inconclusive, AMA1-RON2 inh 28.2µM, Pf growth 48h inconclusive
CC(=O)c1cccc(NC(=O)CSc2ncc(C(=O)Nc3ccccc3)c(=O)n2C)c1	none
CCOC(=O)c1c(C(=O)OCC)c(C)n(Cc2cc(OC)c(OC)c(OC)c2)c1C	Pf growth 96h 12µM, Pf growth 48h inconclusive
Cc1ccc(C2CC(c3cccs3)=NN2C(=O)CSc2nc(=O)n3cc(C)ccc3n2)cc1 (stereo unspecified)	Pf growth 96h 5.2µM, Pf growth 48h inconclusive
OC(COCc1ccco1)CN1CCN(C(c2ccccc2)c2ccccc2)CC1 (stereo unspecified)	Pf growth 96h 6.57µM, Pf growth 48h 10.4µM
CCOc1cc(N2CCOCC2)c(OCC)cc1NC(=O)COc1cccc(CC)c1	Pf growth 96h inconclusive, Pf growth 48h 10µM
COc1cccc(CN2CCNC(=O)C2CC(=O)NCc2cn3ccccc3n2)c1OC (stereo unspecified)	Pf growth 96h 10.4µM
CC1(C)CC(=O)C2=C(C1)N(CCN1CCOCC1)C1=C(C(=O)CC(C)(C)C1)C2c1ccc(Cl)cc1	Pf growth 96h inconclusive, Pf growth 48h 5.2µM
CCCCNc1c(-c2ccc(SC(C)CC)c(OC)c2)nc2ccc(C)cn12 (stereo unspecified)	Pf growth 96h inconclusive, Pf growth 48h 3.3µM
Cc1cc(C)c(S(=O)(=O)N2CCCC(C(=O)N3CCOCC3)C2)c(C)c1 (stereo unspecified)	none
Cn1c(N)c(C(=O)Nc2ccc3ccccc3c2)sc1=S	none
COc1cc(OC)c2ccc(=O)oc2c1C(CCN1CCCC(C)C1)c1ccc2c(c1)OCO2 (stereo unspecified)	Pf growth 96h 10µM, Pf growth 48h 9.3µM
N#CCSc1nc2scc(-c3cccs3)c2c(=O)n1CCc1ccccc1	Pf growth 96h inconclusive
COc1ccc(C(C[N+](=O)[O-])c2c(-c3ccccc3)cc3ccccn23)cc1OC (stereo unspecified)	Pf growth 96h inconclusive, Pf growth 48h inconclusive (no result: SARS PLP yeast)
CC[C@@]1(c2ccccc2OC)ON(c2ccccc2C(F)(F)F)C1=O	Pf growth 96h inconclusive, Pf growth 48h 0.59µM
COc1cc(CNCCO)cc(Cl)c1OCc1ccc(Cl)cc1Cl	Pf growth 48h 10µM
O=C(c1cc([N+](=O)[O-])ccc1Cl)N1CCN(c2ccccc2)CC1	SARS PLP yeast inconclusive
Cc1ccc(C2Oc3ccccc3C3=C2C(c2cccs2)n2ncnc2N3)cc1 (stereo unspecified)	Pf growth 96h inconclusive, Pf growth 48h 12µM
O=c1cc(-c2ccccc2)nc(SCc2ccccc2)[nH]1	none
COc1cccc(CN2CCCC(N3CCc4ccccc4C3)C2)c1O (stereo unspecified)	Pf growth 48h inconclusive
CCn1ccnc1CN1CCc2c([nH]c3ccccc23)C1C(C)(C)C (stereo unspecified)	Pf growth 48h 4.7µM
O=C(COC(=O)c1cc(=O)[nH]c2ccccc12)Nc1nccs1	none
CN1CCN(S(=O)(=O)c2cccc(C(=O)Nc3sc4c(c3-c3nc5ccccc5[nH]3)CCCC4)c2)CC1	Pf growth 96h 3.29µM, Pf growth 48h 2.94µM
CCCn1c(=O)[nH]c(=O)c2c1nc(-c1ccc(C(F)(F)F)cc1)n2CCOC	Pf growth 96h inconclusive
COc1ccc(-n2ncc3c(=O)n(CC(=O)Nc4ccc5c(c4)OCCO5)cnc32)cc1	Pf growth 96h 4.7µM
Cc1cc(Cl)cc2c1NC(=O)[C@]21[C@@H]2C(=O)N(Cc3ccccc3)C(=O)[C@@H]2[C@@H]2CCCN21	Pf growth 48h inconclusive
COc1cccc(NC(=O)Nc2nnc(N3C(C)CCCC3C)s2)c1 (stereo unspecified)	Pf growth 96h inconclusive, Pf growth 48h 13µM
CCOC(=O)C1=NN(c2ccc(C)cc2)CC1C(=O)OC (stereo unspecified)	Pf growth 96h 5.9µM
O=C1NC(=S)N(c2ccccc2)C(=O)/C1=C/c1ccco1	AMA1-RON2 inh 8.91µM
CCCN(CCC)Cc1c(C(=O)N/N=C/c2ccncc2)nnn1-c1nonc1N	none
CN1CCC(=C2c3ccccc3CC(=O)c3sccc32)CC1	Pf growth 96h 10.4µM, Pf growth 48h 14.7µM
CCCc1c(C(=O)Nc2cc(C)on2)cnn1-c1ccccc1	Pf growth 96h 9.3µM, Pf growth 48h inconclusive
COc1cc2c(cc1OC)CN(C1CCCN(Cc3cc(Cl)ccc3O)C1)CC2 (stereo unspecified)	Pf growth 96h 9.28µM, Pf growth 48h inconclusive
COc1ccc(NC(=O)CN2CCN(S(=O)(=O)c3cccs3)CC2)cc1Cl	Pf growth 96h 12µM, Pf growth 48h inconclusive
COc1cccc(NC(=O)Nc2ccc(Cc3ccncc3)cc2)c1	none
O=C(CNC(=O)c1ccc(Br)o1)Nc1ccc(N2CCCCCC2)cc1	Pf growth 96h 10µM
O=C(CSc1nc2ccccc2c(=O)n1CC1CCCCC1)N1CCOCC1	Pf growth 96h 13.1µM, Pf growth 48h 9.28µM
Cc1cc(C)cc(N(CC(=O)Nc2ccccc2-c2ccccc2)S(=O)(=O)c2ccccc2)c1	Pf growth 96h inconclusive
Cc1cccc(C(=O)NNC(=O)c2ccco2)c1O	none (no result: Pf growth 96h, Pf growth 48h, SARS PLP yeast)
O=C(Nc1ccc(F)cc1)N(CCCN1CCOCC1)Cc1cc2cc3c(cc2[nH]c1=O)OCCO3	Pf growth 48h 10µM
COc1ccc(OC)c(NC(=O)CSc2nnc(-c3ccco3)o2)c1	none
CCOc1ccc(NC(=O)CN(C)C(=O)c2cc(S(=O)(=O)N(C)C)ccc2N2CCCC2)cc1OCC	Pf growth 48h 10µM
CC(C)CCOC(=O)c1ccc(N(C)C)cc1	none (no result: AMA1-RON2 inh, SARS PLP yeast)
O=C(N/N=C/c1ccc(O)c([N+](=O)[O-])c1)C1CC1(c1ccccc1)c1ccccc1 (stereo unspecified)	Pf growth 48h inconclusive
Cc1csc(N(C(=O)c2cccc(S(=O)(=O)N3CCCC3)c2)c2ccccc2)n1	Pf growth 96h inconclusive (no result: Pf growth 48h)
O=C(Nc1cccc(S(=O)(=O)N2CCCCC2)c1)c1ccc(Cl)nc1	none (no result: Pf growth 96h, Pf growth 48h)
CCOc1cc(N2CCOCC2)c(OCC)cc1NC(=O)[C@H](C)N1C(=O)C2CC=CCC2C1=O (stereo partly specified)	none
